Only some compounds are listed: those with a hit (about 3.8% of all), similar ones and a draw of the others.
PAFAH1B3 inh: blocks human PAF acetylhydrolase 1B catalytic subunit 3; actives 0.28% (n = 340,000); Q15102; inhibition, % at 3.39 µM; recombinant PAFAH1B3, FP-rhodamine probe, fluorescence polarization;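 active = inhibition above the screen-wide average of all tested compounds plus 3 SD, cut at about 25% in these data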;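 also: 0% = enzyme with DMSO only and 100% = wells lacking PAFAH1B3 protein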
Target sequence (Q15102 whole entry, looked up): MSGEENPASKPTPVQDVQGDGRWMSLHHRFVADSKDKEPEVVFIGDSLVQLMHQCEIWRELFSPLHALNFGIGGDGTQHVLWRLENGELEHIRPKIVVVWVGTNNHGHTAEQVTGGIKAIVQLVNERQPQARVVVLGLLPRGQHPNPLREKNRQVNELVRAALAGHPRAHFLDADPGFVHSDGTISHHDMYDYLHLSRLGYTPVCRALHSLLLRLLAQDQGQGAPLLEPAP
PAFAH2 inh: PAFAH2 (human) inhibition; AID 492956; recombinant PAFAH2, FP-rhodamine activity probe, fluorescence polarization; actives 0.99% (n = 340,000); inhibition, % at 3.39 µM;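 active = inhibition above the mean over all tested compounds plus 3 SD, cut at about 30% in these data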;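 also: inhibitors block probe labeling of enzyme so polarization drops; 0% = enzyme with DMSO and 100% = wells lacking PAFAH2 protein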
M18AAP inhibitor: PfM18AAP enzyme inhibition | recombinant PfM18AAP, H-Glu-NHMec fluorogenic cleavage | inhibition, % at 7.35 µM | actives 1.2% (n = 290,000);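 active = inhibition above the campaign mean inhibition over all tested compounds plus 3 SD, cut at about 28% in these data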;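 also: 0% = plate median of test compound wells and 100% = 2 mM ZnCl2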
Pemphigus Ab inh: blocks pemphigus antibody binding to human desmoglein-3; P32926; DSG3-coupled beads, scFv-anti-DSG3-GFP binding, flow cytometry; active compounds read low; binding (percent of control), % at 10 µM; actives 0.48% (n = 310,000); AID 588358;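 active = binding more than 3 SD below its plate's average and above zero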;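 also: hits lower antibody fragment binding to DSG3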
pPAFAH FP inh: inhibitors of human plasma PAF acetylhydrolase (pPAFAH); Q13093; recombinant pPAFAH, FP-rhodamine probe fluorescence polarization; inhibition, % at 3.39 µM; actives 1.5% (n = 330,000);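 active = inhibition above the mean inhibition across the screen plus 3 SD, cut at about 25% in these data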;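 also: inhibitors block binding of the rhodamine activity-based probe so polarization drops; 0% = enzyme with DMSO and 100% = wells lacking pPAFAH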
PAFAH1B2 FP inh: inhibitors of human PAFAH1B2; P68402; recombinant PAFAH1B2, FP-rhodamine activity probe, fluorescence polarization; inhibition, % at 3.39 µM; actives 1.2% (n = 340,000);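 active = inhibition above the mean of all tested compounds plus 3 SD, cut at about 24% in these data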;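 also: 0% = enzyme with DMSO and 100% = wells lacking PAFAH1B2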
Target sequence (P68402 whole entry, looked up): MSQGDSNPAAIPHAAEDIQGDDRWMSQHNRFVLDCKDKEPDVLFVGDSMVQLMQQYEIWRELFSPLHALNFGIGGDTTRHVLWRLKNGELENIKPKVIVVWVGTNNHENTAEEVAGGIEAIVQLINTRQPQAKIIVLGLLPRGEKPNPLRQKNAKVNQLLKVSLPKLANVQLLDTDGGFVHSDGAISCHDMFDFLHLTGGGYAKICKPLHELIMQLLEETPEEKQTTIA
PAFAH2 FP conf: PAFAH2 (human) inhibition, confirmed. shares compounds with PAFAH2 inh. recombinant PAFAH2, FP-rhodamine activity probe, fluorescence polarization. inhibition, % at 3.39 µM. actives 65% (n = 2,300). AID 493030;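 active = mean inhibition over three repeats above a set limit taken from the earlier primary screen, cut at about 30% in these data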;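 also: inhibitor blocks binding of rhodamine activity probe so polarization falls; 0% = enzyme with DMSO and 100% = wells lacking PAFAH2 protein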
* = called active by the depositor; . = not tested or not shown; ! = not active in a repeat.

SMILES | PAFAH1B3 inh | PAFAH2 inh | M18AAP inhibitor | Pemphigus Ab inh | pPAFAH FP inh | PAFAH1B2 FP inh | PAFAH2 FP conf
CSc1ccccc1C(=O)OCC(=O)Nc1c(C)n(C)n(-c2ccccc2)c1=O | . | . | . | 100.2 | . | . | .
CCNc1ccc(C(=O)OCC(=O)NC(=O)NCC(C)C)cc1[N+](=O)[O-] | 8.3 | 32.6* | 6.5 | 99.3 | 0.1 | 3.0 | 27.2
O=C(COC(=O)CCC(=O)c1cccs1)NCCc1ccccc1 | 5.1 | 9.2 | . | 122.1 | 2.6 | 2.0 | .
Cc1ccc(C(=O)c2ccccc2C(=O)OCC(=O)Nc2cccc([N+](=O)[O-])c2)cc1 | -10.1 | 72.6* | -10.2 | 119.8 | 10.7 | -1.4 | 76.5*
O=C(COC(=O)C1CC2C=CC1C2)NCc1ccccc1Cl (configuration not stated) | 1.6 | 45.5* | 5.4 | 93.6 | 16.4 | 8.3 | 44.3*
Cc1ccc(-n2c(-c3ccncc3)n[nH]c2=S)cc1 | 9.6 | 2.3 | 12.5 | 97.0 | 1.6 | 1.5 | .
CCCCCCCc1nc2nc(C)c(Br)c(=O)n2[nH]1 | 9.9 | 38.1* | 6.3 | 98.0 | 20.1 | 13.3 | 34.9*
Nc1cccc2nc3ccccc3cc12 | -1.3 | 5.0 | -6.8 | . | -2.5 | 0.3 | .
C#CCNC(=O)C1=C[C@@H](c2ccc(C#C)cc2)C[C@@H](OCc2ccc(CO)cc2)O1 | -2.5 | 0.8 | . | 102.6 | 12.9 | 2.8 | .
Cc1ccc(NC(=O)COC(=O)c2ccc(-n3nc(C)cc3C)cc2)c(F)c1 | -0.2 | 41.8* | . | 92.7 | 18.8 | 2.8 | 42.5*
COc1ccccc1N(CC(=O)NCc1ccco1)C(=O)CCC(=O)Nc1ccccn1 | -0.4 | -11.9 | 0.9 | 137.2 | 1.6 | 3.4 | .
Cc1sc2ncnc(SCC(=O)Nc3ncccc3O)c2c1C | 5.4 | 65.6* | . | 96.8 | 20.1 | -3.7 | 52.9*
O=C(COC(=O)C12CC3CC(CC(C3)C1)C2)Nc1ccc(OC(F)F)cc1 | 9.2 | 66.9* | 2.2 | 111.5 | 24.4 | 5.1 | 49.0*
CC1(C)NC(=O)N(CC(=O)Nc2ccc(-n3cnnn3)cc2)C1=O | 4.1 | 4.5 | . | . | -1.6 | 7.0 | .
CCC(=O)Nc1ccc(C(=O)OCc2ccc(Cl)c(Cl)c2)cc1 | -2.4 | 36.1* | 4.1 | . | 0.3 | -1.6 | 46.8*
CCn1c(=O)[nH]c2cc(Cl)c(Cl)cc21 | 6.9 | -0.9 | . | 102.5 | 4.5 | 3.6 | .
CC1(C)C(/C=C/C=C/C=C/C=C2\N(CCCCS(=O)(=O)O)c3ccc4ccccc4c3C2(C)C)=[N+](CCCCS(=O)(=O)[O-])c2ccc3ccccc3c21 | -32.0 | 42.9* | . | 33.0* | 28.9* | -11.6 | 25.5
Cc1ccc(NS(=O)(=O)c2ccc(-n3cccn3)cc2)c(Cl)c1 | . | . | . | 100.1 | . | . | .
CCC(C)(C)C(=O)Nc1ncc(S(=O)(=O)c2ccc([N+](=O)[O-])cc2)s1 | 6.1 | 1.5 | -2.2 | 83.0 | -4.1 | 8.6 | .
CCOC(=O)NC(CC(=O)O)c1ccc(OCC)cc1 (configuration not stated) | 8.0 | 2.1 | 2.2 | 96.0 | 3.0 | -0.8 | .
CN(C)c1ccc(C(=O)OCC(=O)NCCNC(=O)COC(=O)c2ccc(N(C)C)cc2)cc1 | 15.3 | 13.4 | 5.9 | 100.9 | 4.5 | -3.1 | .
C=C1CCN([C@H](C(=O)OCc2ccc(C)cc2)C(C)C)S(=O)(=O)c2ccccc21 | 8.1 | 126.0* | . | 102.2 | 1.7 | 1.2 | 0.1
COc1ccc(CCNC(=O)CSC2=NS(=O)(=O)c3cc(F)ccc3N2)cc1OC | . | . | . | 101.8 | . | . | .
Cc1ccc2oc(C(=O)NCC(c3ccco3)N(C)C)c(C)c2c1 (configuration not stated) | -4.2 | -3.4 | -6.3 | 105.2 | 4.9 | -1.7 | .
O=C(NC1CCC(=O)N(CCOc2ccccc2)CC1)OCc1ccccc1 (configuration not stated) | -0.7 | 4.8 | -14.4 | 102.0 | 2.1 | 9.3 | .
SMILES | PAFAH1B3 inh | PAFAH2 inh | M18AAP inhibitor | Pemphigus Ab inh | pPAFAH FP inh | PAFAH1B2 FP inh | PAFAH2 FP conf
CC(C)CNC(=O)COC(=O)c1cccc(S(=O)(=O)NCC(F)(F)F)c1 | 3.7 | 30.8* | -6.0 | 99.8 | 13.0 | 1.9 | 19.9
COc1cc(SC)ccc1C(=O)OCC(=O)NC1CCCC1 | 7.3 | 68.3* | -0.1 | 104.6 | 21.4 | 11.2 | 57.4*
O=C(CCNS(=O)(=O)c1ccc(F)cc1)N1CCN(c2ncccn2)CC1 | . | . | . | 97.8 | . | . | .
O=C(OCC(=O)N1CCc2ccccc21)c1ccccc1 | -0.1 | 47.3* | -2.2 | 105.4 | 1.1 | 0.6 | 37.6*
COc1ccc(NC(=O)NCCC2=CCCCC2)cc1 | 12.7 | 0.7 | -1.5 | 103.5 | -0.2 | 4.9 | .
O=C(COC(=O)c1ccco1)Nc1ccc2c(c1)OCCO2 | 10.2 | 50.6* | 2.9 | 107.9 | -0.3 | -0.3 | 36.9*
C/C(N)=C(/C#N)C(=O)CSc1nnc(Nc2c(C)cccc2C)s1 | 17.3 | 31.8*! | 3.7 | . | 16.6 | 5.5 | 16.5
CC1(OC(=O)CCc2ccccc2)C(=O)C=C2C=C(c3ccc(C#N)cc3)N(C3CC3)C=C2C1=O (configuration not stated) | 7.2 | 1.9 | . | 102.6 | 3.7 | -0.5 | .
COc1ccc(/C(C)=N/Nc2cccc(C(=O)O)c2)cc1OC | -7.6 | 2.6 | 13.2 | 101.6 | 4.7 | 3.2 | .
Cc1cc(C)cc(NC(=O)C(=O)NCC2CCCN2S(=O)(=O)c2cccs2)c1 (configuration not stated) | -6.4 | 0.1 | . | 97.0 | 1.5 | -2.7 | .
COc1ccc(C(=O)OCC(=O)Nc2cccc(C(C)=O)c2)c(OC)c1OC | 7.8 | 83.0* | -14.4 | . | 10.3 | 0.4 | 85.9*
CC(=O)Oc1ccc2c(=O)oc(-c3ccccc3C)nc2c1 | 12.1 | 24.7 | 3.9 | 116.3 | -1.0 | -0.6 | .
CC(=O)Nc1ccc(C(=O)OCC(=O)Nc2c(F)cccc2F)cc1 | 6.6 | 50.4* | -10.1 | 101.4 | -1.6 | 3.7 | 38.2*
CN(CC(=O)Nc1ccc(F)cc1)C(=O)COC(=O)/C=C/c1cccs1 | -3.5 | 5.5 | . | 102.0 | 2.0 | 4.3 | .
CC(=O)n1cc([C@H]2C=C(C(=O)N3CCOCC3)O[C@@H](OCCCCO)C2)c2ccccc21 | 3.7 | 0.3 | . | 101.6 | 7.3 | -6.5 | .
Cc1ccccc1CNC(=O)C1CCC(=O)N(C2CCCCCC2)C1 (configuration not stated) | 4.9 | 1.6 | -5.3 | . | 0.9 | -2.3 | .
Cc1ccn(C(=O)c2ccc(NC(=O)C3CCCCC3)cc2)n1 | 10.7 | 33.1* | 6.2 | . | 7.1 | -2.7 | 45.5*
COc1ccc(CN2C(=O)c3ccccc3C2=O)cc1C(=O)OCC(=O)NC1CCCCC1 | 4.0 | 51.5* | -1.0 | 103.9 | 20.5 | -1.1 | 45.2*
O=C(COC(=O)C1CC2C=CC1C2)Nc1ccccc1[N+](=O)[O-] (configuration not stated) | 10.8 | 76.8* | . | . | 12.9 | 1.0 | 57.7*
O=C(Nc1ccc(Oc2ccc(NC(=O)Nc3ccccc3Cl)cc2)cc1)Nc1ccccc1Cl | 6.4 | 55.2* | -4.4 | 95.3 | 1.2 | 2.3 | 27.0
COc1cc(OC)c(C(=O)OCC(=O)NCC2CCCCC2)cc1OC | -5.1 | 51.2* | . | 101.9 | . | 0.8 | 42.9*
